Results published in PubChem BioAssay (NCATS).
“And” between values parts separate entries of the source, which are not always exact repeats. Equal values may be shown once. Inconclusive results are not listed. The source made the active and inactive calls. The call rests on the fitted dose curve; in most records, active means well fitted inhibition curve with a large enough effect; inconclusive means small, poorly fitted or top-dose-only effect; inactive means flat fitted curve, though single readings scatter.

Key:
[1] = qHTS profiling for inhibitors of Plasmodium falciparum proliferation (AID 504749);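 further: 0% = DMSO vehicle and full inhibition = artemisinin control; nearly all actives have a fitted effect of over 60% in size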; settings: P. falciparum in erythrocytes, SYBR Green DNA, 72 h
Outline: (§1)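 SYBR Green fluorescence of parasite DNA, read after lysis and overnight dark incubation, measured growth over 72 h in erythrocyte culture at 0.3% parasitemia and 2.5% hematocrit. Data normalised to DMSO and 0.29 uM artemisinin, with plate-drift correction.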

[2] = test system: 3D7; assay: as above; settings: P. falciparum in erythrocytes, SYBR Green DNA, 72 h; series mostly up to 28.7 µM
Outline: as §1

[3] = test system: 7G8; assay: as above; settings: P. falciparum in erythrocytes, SYBR Green DNA, 72 h; series mostly up to 28.7 µM
Outline: as §1

[4] = test system: AA1029; assay: as above; settings: P. falciparum in erythrocytes, SYBR Green DNA, 72 h; series mostly up to 28.7 µM
Outline: as §1

[5] = test system: AS120; assay: as above; settings: P. falciparum in erythrocytes, SYBR Green DNA, 72 h; series mostly up to 28.7 µM
Outline: as §1

[6] = test system: ATS189; assay: as above; settings: P. falciparum in erythrocytes, SYBR Green DNA, 72 h; series mostly up to 28.7 µM
Outline: as §1

[7] = test system: ATS95; assay: as above; settings: P. falciparum in erythrocytes, SYBR Green DNA, 72 h; series mostly up to 28.7 µM
Outline: as §1

[8] = test system: C2A; assay: as above; settings: P. falciparum in erythrocytes, SYBR Green DNA, 72 h; series mostly up to 28.7 µM
Outline: as §1

[9] = test system: CP185; assay: as above; settings: P. falciparum in erythrocytes, SYBR Green DNA, 72 h; series mostly up to 28.7 µM
Outline: as §1

[10] = test system: CP191; assay: as above; settings: P. falciparum in erythrocytes, SYBR Green DNA, 72 h; series mostly up to 28.7 µM
Outline: as §1

[11] = test system: CP192; assay: as above; settings: P. falciparum in erythrocytes, SYBR Green DNA, 72 h; series mostly up to 28.7 µM
Outline: as §1

[12] = test system: CP194; assay: as above; settings: P. falciparum in erythrocytes, SYBR Green DNA, 72 h; series mostly up to 28.7 µM
Outline: as §1

[13] = test system: CP201; assay: as above; settings: P. falciparum in erythrocytes, SYBR Green DNA, 72 h; series mostly up to 28.7 µM
Outline: as §1

[14] = test system: CP203; assay: as above; settings: P. falciparum in erythrocytes, SYBR Green DNA, 72 h; series mostly up to 28.7 µM
Outline: as §1

[15] = test system: CP211; assay: as above; settings: P. falciparum in erythrocytes, SYBR Green DNA, 72 h; series mostly up to 28.7 µM
Outline: as §1

[16] = test system: CP215; assay: as above; settings: P. falciparum in erythrocytes, SYBR Green DNA, 72 h; series mostly up to 28.7 µM
Outline: as §1

[17] = test system: CP217; assay: as above; settings: P. falciparum in erythrocytes, SYBR Green DNA, 72 h; series mostly up to 28.7 µM
Outline: as §1

[18] = at 28.7 µM (top of the series), parasite line A
[19] = at 28.7 µM (top of the series), parasite line B
[20] = at 12.8 µM (top of the series), parasite line A
[21] = at 12.8 µM (top of the series), parasite line B

CC(O)COc1ccccc1 (centres undefined)
inactive: activity, negative = inhibition [1, 18] 5.76% | activity, negative = inhibition [1, 19] 0.212% | Potency [2] | Potency [3] | Potency [4] | Potency [5] | Potency [6] | Potency [7] | Potency [8] | Potency [9] | Potency [10] | Potency [11] | Potency [12] | Potency [13] | Potency [14] | Potency [15] | Potency [16] | Potency [17]

COc1ccc(Cl)cc1C(=O)NCCc1ccc(S(=O)(=O)NC(=O)NC2CCCCC2)cc1
inactive: activity, negative = inhibition [1, 18] 10.8% | activity, negative = inhibition [1, 19] 8.21% | Potency [2] | Potency [3] | Potency [4] | Potency [5] | Potency [6] | Potency [7] | Potency [8] | Potency [9] | Potency [10] | Potency [11] | Potency [12] | Potency [13] | Potency [14] | Potency [15] | Potency [17]

CCOC(=O)c1ccc(O)cc1
inactive: activity, negative = inhibition [1, 18] 6.51% | activity, negative = inhibition [1, 19] -7.49% | Potency [2] | Potency [3] | Potency [4] | Potency [5] | Potency [6] | Potency [7] | Potency [8] | Potency [9] | Potency [10] | Potency [11] | Potency [12] | Potency [13] | Potency [14] | Potency [15] | Potency [16] | Potency [17]

O=c1cc[nH]c(=O)[nH]1
inactive: activity, negative = inhibition [1, 18] 9.07% | activity, negative = inhibition [1, 19] 2.41% | Potency [2] | Potency [3] | Potency [4] | Potency [5] | Potency [6] | Potency [7] | Potency [8] | Potency [9] | Potency [10] | Potency [11] | Potency [12] | Potency [13] | Potency [15] | Potency [16] | Potency [17]

COc1cc(C(=O)N2CCOCC2)cc(OC)c1OC
inactive: activity, negative = inhibition [1, 18] 13.6% and -1.06% | activity, negative = inhibition [1, 19] 0.0617% and 7.6% | Potency [2] | Potency [3] | Potency [4] | Potency [5] | Potency [6] | Potency [7] | Potency [8] | Potency [9] | Potency [10] | Potency [11] | Potency [12] | Potency [13] | Potency [14] | Potency [15] | Potency [16] | Potency [17]

Cc1cccc(C)c1NC(=O)CN(CC(=O)O)CC(=O)O
inactive: activity, negative = inhibition [1, 18] 13.4% | activity, negative = inhibition [1, 19] 2.17% | Potency [2] | Potency [3] | Potency [4] | Potency [5] | Potency [6] | Potency [7] | Potency [8] | Potency [9] | Potency [10] | Potency [11] | Potency [12] | Potency [13] | Potency [14] | Potency [15] | Potency [16] | Potency [17]

Cc1ncc(COP(=O)(O)O)c(C=O)c1O
inactive: activity, negative = inhibition [1, 18] -4.1% | activity, negative = inhibition [1, 19] 3.77% | Potency [2] | Potency [3] | Potency [4] | Potency [5] | Potency [6] | Potency [7] | Potency [8] | Potency [9] | Potency [10] | Potency [11] | Potency [12] | Potency [13] | Potency [14] | Potency [15] | Potency [16] | Potency [17]

CCOc1ccc2ccccc2c1C(=O)N[C@@H]1C(=O)N2[C@@H]1SC(C)(C)[C@@H]2C(=O)O
inactive: activity, negative = inhibition [1, 20] 11.5% | activity, negative = inhibition [1, 21] -19.5% | Potency [2] | Potency [3] | Potency [4] | Potency [5] | Potency [6] | Potency [7] | Potency [8] | Potency [9] | Potency [10] | Potency [11] | Potency [12] | Potency [13] | Potency [15] | Potency [16] | Potency [17]

O=c1[nH]c(=O)c2[nH]c(=O)[nH]c2[nH]1
inactive: activity, negative = inhibition [1, 18] -3.55% | activity, negative = inhibition [1, 19] 2.26% | Potency [2] | Potency [3] | Potency [4] | Potency [5] | Potency [6] | Potency [7] | Potency [8] | Potency [9] | Potency [10] | Potency [11] | Potency [12] | Potency [13] | Potency [15] | Potency [16] | Potency [17]

NC(=O)NNc1ccccc1
inactive: activity, negative = inhibition [1, 18] -7.35% and 18% | activity, negative = inhibition [1, 19] 13.9% and 11.9% | Potency [2] | Potency [3] | Potency [4] | Potency [5] | Potency [6] | Potency [7] | Potency [8] | Potency [9] | Potency [10] | Potency [11] | Potency [12] | Potency [13] | Potency [14] | Potency [15] | Potency [16] | Potency [17]

CCn1cc(C(=O)O)c(=O)c2cnc(N3CCNCC3)nc21
inactive: activity, negative = inhibition [1, 20] 7.13% | activity, negative = inhibition [1, 21] -22.6% | Potency [2] | Potency [3] | Potency [4] | Potency [5] | Potency [6] | Potency [7] | Potency [8] | Potency [9] | Potency [10] | Potency [11] | Potency [12] | Potency [13] | Potency [14] | Potency [15] | Potency [17]

Cc1cccc(Nc2cc(Cl)nc(SCC(=O)O)n2)c1C
inactive: activity, negative = inhibition [1, 18] 11.5% | activity, negative = inhibition [1, 19] 13.9% | Potency [2] | Potency [3] | Potency [4] | Potency [5] | Potency [6] | Potency [7] | Potency [8] | Potency [9] | Potency [10] | Potency [11] | Potency [12] | Potency [13] | Potency [14] | Potency [15] | Potency [16] | Potency [17]

NCCNCCNCCNCCN
inactive: activity, negative = inhibition [1, 18] 12.5% | activity, negative = inhibition [1, 19] -2.06% | Potency [2] | Potency [3] | Potency [4] | Potency [5] | Potency [6] | Potency [7] | Potency [8] | Potency [9] | Potency [10] | Potency [11] | Potency [12] | Potency [13] | Potency [14] | Potency [15] | Potency [16] | Potency [17]
